Test results from PubChem BioAssay (Tox21).
Several values for one entry are separate records, joined by “and”; a condition that tells them apart may be missing. Identical values can stand only once. Records with an inconclusive call do not appear. A call without a number means that no potency is given here. More than one record can exist for a structure, and the calls need not agree. Activity calls are given as the source filed them. Unless noted, calls come from the whole dose curve; as a rule, active = well fitted curve in the direction sought with a large enough effect in the repeat runs; inconclusive = weak or mixed curves; inactive = no such curve, though single readings can be large; an effect the other way counts as inactive or inconclusive.

Legend:
[1] = qHTS assay for small molecules that induce genotoxicity in human embryonic kidney cells expressing luciferase-tagged ATAD5 - cell viability (AID 651634; calls by dose curve; note: nearly all actives have a fitted effect of over 25% in size; note: potency is the fitted concentration of half-maximal effect)
Outline: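 Quantitative high-throughput format. HEK293T cells expressing ATAD5 fused to luciferase were plated at 2,000 cells/well and treated 15.5 hr with compound versus DMSO. Viability was determined by fluorescent live-cell protease substrate, 30 min at 37C.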

[2] = qHTS assay to test for compound auto fluorescence at 590 nm (red) in HepG2 cells (AID 720674)
Outline: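 HepG2 cells, 2,000 per well in MEM with 10% FBS, attached overnight at 37 C, then got 23 nL compound or DMSO. After 1 hr at 37 C, 5% CO2, red fluorescence was read at 540/590 nm against Rose Bengal sodium as reference.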

[3] = qHTS assay to test for compound auto fluorescence at 535 nm (green) in HepG2 cells (AID 720675)
[4] = qHTS assay to test for compound auto fluorescence at 590 nm (red) in HEK293 cells (AID 720679)
Outline: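 Red channel, Ex/Em 540/590nm; signal expressed as equivalency to Rose Bengal sodium. HEK293, 2,000 cells/well, 10% dialyzed FBS; 23 nL compound pinned after 4-5 hr attachment; overnight 37C/5% CO2 before reading.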

[5] = qHTS assay to test for compound auto fluorescence at 535 nm (green) in HEK293 cells (AID 720680)
[6] = qHTS assay to test for compound auto fluorescence at 460 nm (blue) in HEK293 cell free culture (AID 720681)
Outline: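 Compounds were added to cell-free DMEM with 10% FBS and fluorescence read directly. The blue channel used 405 nm excitation and 460 nm emission, with triamterene as the reference fluorophore.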

[7] = qHTS assay to test for compound auto fluorescence at 535 nm (green) in HEK293 cell free culture (AID 720682)
Outline: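 Fluorescein serves as the green reference fluorophore; each compound's intrinsic emission at 535 nm (excitation 485 nm) is reported as an equivalent amount of that dye, measured in serum-containing DMEM without cells.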

[8] = qHTS assay to test for compound auto fluorescence at 590 nm (red) in HEK293 cell free culture (AID 720683)
Outline: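 Cell-free wells of DMEM with 10% FBS received compound, and intrinsic fluorescence was read at excitation/emission 540/590 nm. Values expressed as equivalence to Rose Bengal sodium.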

[9] = qHTS assay to test for compound auto fluorescence at 590 nm (red) in HepG2 cell free culture (AID 720684)
Outline: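 Auto fluorescence equivalency versus Rose Bengal sodium, red channel Ex/Em 540/590 nm; compounds in cell-free MEM/10% FBS; DMSO vehicle control.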

[10] = qHTS assay to test for compound auto fluorescence at 460 nm (blue) in HepG2 cell free culture (AID 720685)
Outline: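 Cell-free plates of MEM plus 10% FBS received 23 nL compound or DMSO vehicle; blue-channel (405/460 nm) intensity scored against triamterene as reference fluorophore.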

[11] = qHTS assay to test for compound auto fluorescence at 535 nm (green) in HepG2 cell free culture (AID 720686)
[12] = qHTS assay to test for compound auto fluorescence at 460 nm (blue) in HepG2 cells (AID 720687)
Outline: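 HepG2 cells in MEM with 10% FBS, attached overnight at 37 C, were exposed to compound or DMSO for 1 hr at 37 C, 5% CO2. Blue fluorescence was read at 405/460 nm, with triamterene as reference fluorophore.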

[13] = qHTS assay for small molecules that induce genotoxicity in human embryonic kidney cells expressing luciferase-tagged ATAD5 (AID 651632); note: nearly all actives have a fitted effect of over 15% in size; note: potency is the fitted concentration of half-maximal effect
Outline: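 Test compounds were delivered by pin tool onto HEK293T reporter cells (2,000/well) expressing ATAD5 fused to luciferase. After 16 hr at 37C, 5% CO2, Amplite was added for 30 min at room temperature and luminescence was measured.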

[14] = qHTS assay for small molecule agonists of the p53 signaling pathway - cell viability (AID 651633; calls by dose curve; note: nearly all actives have a fitted effect of over 30% in size; note: potency is the fitted concentration of half-maximal effect)
Outline: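 p53RE-bla cells were treated with compound for 16 hours at 37 C. Cytotoxicity was then measured as CellTiter-Glo luminescence after 30 min at room temperature.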

[15] = qHTS assay to test for compound auto fluorescence at 460 nm (blue) in HEK293 cells (AID 720678)
Outline: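 Blue read-out at excitation 405 nm and emission 460 nm follows overnight compound exposure of HEK293 cells at 37C in 5% CO2. Activity is given as auto fluorescence equivalency to triamterene.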

[16] = molecular target: Glucocorticoid receptor (Homo sapiens) (UniProt P04150); assay: qHTS assay to identify small molecule agonists of the glucocorticoid receptor (GR) signaling pathway (AID 720691; active = well fitted activation curve with a large enough effect in the signal ratio in the repeat runs, not every such curve was filed as active; the % refers to the signal ratio)
Chain of Glucocorticoid receptor (Homo sapiens) (P04150 whole entry, looked up): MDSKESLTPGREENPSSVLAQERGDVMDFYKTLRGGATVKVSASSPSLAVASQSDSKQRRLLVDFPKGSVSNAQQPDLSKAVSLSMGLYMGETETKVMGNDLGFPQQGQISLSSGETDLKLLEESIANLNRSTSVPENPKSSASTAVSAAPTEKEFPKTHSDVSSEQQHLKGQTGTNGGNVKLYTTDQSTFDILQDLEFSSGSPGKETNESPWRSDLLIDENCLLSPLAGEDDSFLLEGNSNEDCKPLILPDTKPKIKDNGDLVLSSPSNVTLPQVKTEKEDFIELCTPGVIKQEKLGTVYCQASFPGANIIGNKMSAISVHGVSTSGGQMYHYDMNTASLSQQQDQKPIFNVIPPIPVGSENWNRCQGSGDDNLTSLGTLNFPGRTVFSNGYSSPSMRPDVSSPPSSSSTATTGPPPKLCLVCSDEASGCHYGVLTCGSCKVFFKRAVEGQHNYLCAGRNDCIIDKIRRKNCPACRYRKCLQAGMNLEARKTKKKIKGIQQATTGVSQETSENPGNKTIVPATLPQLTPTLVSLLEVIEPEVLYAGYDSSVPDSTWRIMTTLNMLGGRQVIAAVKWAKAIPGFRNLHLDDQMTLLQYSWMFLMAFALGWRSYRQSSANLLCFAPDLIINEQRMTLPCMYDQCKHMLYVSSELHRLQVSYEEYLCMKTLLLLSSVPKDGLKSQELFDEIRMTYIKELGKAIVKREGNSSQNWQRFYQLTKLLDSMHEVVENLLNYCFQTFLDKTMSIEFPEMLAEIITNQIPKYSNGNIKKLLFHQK
Outline: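 A HeLa cervical cancer line expressing GR and a glucocorticoid response element-driven beta-lactamase gene is treated with compounds for 18 h; LiveBLAzer B/G FRET substrate is then applied and fluorescence read.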

[17] = molecular target: Glucocorticoid receptor (Homo sapiens) (UniProt P04150); assay: qHTS assay to identify small molecule antagonists of the glucocorticoid receptor (GR) signaling pathway (AID 720692; active = well fitted inhibition curve with a large enough effect in the signal ratio in the repeat runs, not every such curve was filed as active; the % refers to the signal ratio; note: potency is the fitted concentration of half-maximal effect)
Outline: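 GRE-bla HeLa line, dex-stimulated (5 nM final). Compound exposure 18 h, 37 C. Beta-lactamase FRET read after 2 h RT substrate.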

[18] = qHTS assay for small molecule disruptors of the mitochondrial membrane potential - cell viability (AID 720634; calls by dose curve; note: nearly all actives have a fitted effect of over 20% in size; note: potency is the fitted concentration of half-maximal effect)
Outline: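 Same-well counter-screen: following the MMP dye addition, CellTiter-Glo was added to 1 hr compound-treated HepG2 cells and luminescence read after 30 min at room temperature.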

[19] = qHTS assay for small molecule disruptors of the mitochondrial membrane potential (AID 720635); note: potency is the fitted concentration of half-maximal effect
Outline: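 HepG2 cells exposed to compound 1 hr at 37C, then Mito-MPS dye 30 min. Ratio read of aggregate (540/590 nm) versus monomer (490/535 nm) fluorescence.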

Structure (SMILES)	Potency [1]	outcome [2]	outcome [3]	outcome [4]	outcome [5]	Potency [6]	outcome [7]	outcome [8]	outcome [9]	Potency [10]	outcome [11]	Potency [12]	Potency [13]	Potency [14]	Potency [15]	outcome [16]	Potency [17]	Potency [18]	Potency [19]
[Cl-].[Cl-].[Cl-].[Fe+3]	inactive	inactive	inactive	inactive	inactive	inactive	inactive	inactive	inactive	inactive	inactive	inactive							
CC(C)(c1ccc(OCC2CO2)cc1)c1ccc(OCC2CO2)cc1 (stereo unspecified)	inactive			inactive	inactive	inactive	inactive	inactive	inactive	inactive	inactive	inactive	inactive	61.9 µM (active) and 61.1 µM (active)	inactive	inactive	49 µM (active)		
Cc1cccc(N=Nc2ccc(N(C)C)cc2)c1	35 µM (active) and 27.3 µM (active)			inactive	inactive	inactive	inactive	inactive	inactive	inactive	inactive	inactive	986 nM (active) and 1.93 µM (active)	inactive	inactive	inactive		19.7 µM (active) and 21.7 µM (active)	24.8 µM (active) and 27.3 µM (active)
N#Cc1nn(-c2c(Cl)cc(C(F)(F)F)cc2Cl)c(N)c1S(=O)C(F)(F)F (stereo unspecified)	inactive		inactive	inactive	inactive	inactive	inactive	inactive	inactive	inactive	inactive	inactive	inactive	inactive		inactive		10.6 µM (active) and 1.54 µM (active)	5.31 µM (active) and 1.54 µM (active)
CC(C)COC(=O)c1ccccc1C(=O)OCC(C)C	inactive	inactive		inactive	inactive	inactive	inactive	inactive	inactive	inactive	inactive	inactive	inactive	inactive	inactive	inactive	inactive	inactive	68.6 µM (active)
CC(C)=CC1C(C(=O)OCN2C(=O)C3=C(CCCC3)C2=O)C1(C)C (stereo unspecified)	inactive		inactive	inactive	inactive	inactive	inactive	inactive	inactive	inactive	inactive	inactive	inactive	inactive	inactive	inactive			29.8 µM (active) and 54.5 µM (active)
CCCCCCCCCC(CC)c1ccc(S(=O)(=O)O)cc1 (stereo unspecified)		inactive	inactive	inactive	inactive	inactive	inactive	inactive	inactive	inactive	inactive	inactive	inactive			inactive	inactive	inactive and 68.6 µM (active)	61.1 µM (active)
CCC(=O)Nc1ccc(Cl)c(Cl)c1	inactive		inactive	inactive	inactive	inactive	inactive	inactive	inactive	inactive	inactive	inactive		inactive	inactive			54.5 µM (active)	31.3 µM (active) and 30.6 µM (active)
CC1(C)Cc2cccc(O)c2O1	inactive	inactive		inactive	inactive	inactive	inactive	inactive	inactive	inactive	inactive	inactive	inactive	inactive				inactive	inactive
N#Cc1cccnc1	inactive	inactive	inactive	inactive	inactive	inactive	inactive	inactive	inactive	inactive	inactive	inactive	inactive	inactive		inactive	inactive	inactive	inactive
CC1CC(=O)O1 (stereo unspecified)	inactive	inactive	inactive	inactive	inactive	inactive	inactive	inactive	inactive	inactive	inactive	inactive		inactive	inactive	inactive	inactive	inactive	inactive
CSc1nc(NC(C)C)nc(NC(C)C)n1	inactive	inactive	inactive	inactive	inactive	inactive	inactive	inactive	inactive	inactive	inactive	inactive	inactive	inactive	inactive			inactive	
C=CC(=O)OCC(CC)(COC(=O)C=C)COC(=O)C=C	15.8 µM (active) and 19.3 µM (active)		inactive	inactive	inactive	inactive	inactive	inactive	inactive	inactive	inactive	inactive	7.04 µM (active)	35.3 µM (active)				inactive	62.8 µM (active)
CCOP(=S)(OCC)SCn1c(=O)oc2cc(Cl)ccc21	inactive	inactive	inactive	inactive	inactive	inactive	inactive	inactive	inactive	inactive	inactive	inactive	inactive	inactive		inactive	inactive	54.5 µM (active)	29.3 µM (active) and 27.3 µM (active)
COc1ccc(O)c(C(C)(C)C)c1	inactive	inactive		inactive	inactive	inactive	inactive	inactive	inactive	inactive	inactive	inactive	inactive	inactive		inactive	inactive	inactive	30.7 µM (active) and 24.3 µM (active)
Oc1ccc(Cl)cc1Cc1ccccc1			inactive	inactive	inactive	inactive	inactive	inactive	inactive	inactive	inactive	inactive	inactive	55.1 µM (active)	inactive			13.3 µM (active) and 21.7 µM (active) and 15.4 µM (active)	5.96 µM (active) and 2.43 µM (active) and 1.55 µM (active)
CCOC(=O)c1ccccc1N	inactive			inactive	inactive	inactive	inactive	inactive	inactive	inactive	inactive	inactive	inactive	inactive	inactive	inactive	inactive	inactive	inactive
CCC[CH2][Sn]([Cl])([Cl])[CH2]CCC	694 nM (active) and 34.4 nM (active)	inactive		inactive	inactive	inactive	inactive	inactive	inactive	inactive	inactive	inactive	inactive	2.2 µM (active) and 969 nM (active)					
CCOP(=O)(O)OCC (tested in a mixture with another compound)				inactive	inactive	inactive	inactive	inactive	inactive	inactive	inactive	inactive	inactive	inactive and 60.6 µM (active)	inactive			inactive and 60.6 µM (active)	24.1 µM (active)
OCCOCCO	inactive	inactive		inactive	inactive	inactive	inactive	inactive	inactive	inactive	inactive	inactive	inactive	inactive		inactive	inactive	inactive	
CC(C)=CC1C(C(=O)OCc2cccc(Oc3ccccc3)c2)C1(C)C (stereo unspecified)	inactive			inactive	inactive	inactive	inactive	inactive	inactive	inactive	inactive	inactive	inactive	inactive	inactive	inactive		inactive	inactive
Clc1ccccc1-c1nnc(-c2ccccc2Cl)nn1	inactive	inactive	inactive	inactive	inactive	inactive	inactive	inactive	inactive	inactive	inactive	inactive	30.4 µM (active)						
O=[N+]([O-])c1ccc(Nc2ccccc2)cc1	54.5 µM (active)	inactive		inactive	inactive	inactive	inactive	inactive	inactive	inactive	inactive	inactive	inactive	inactive	inactive	inactive	49.4 µM (active)	61.1 µM (active)	7.75 µM (active) and 2.73 µM (active)
COP(=S)(OC)SCn1nnc2ccccc2c1=O	inactive	inactive		inactive	inactive	inactive	inactive	inactive	inactive	inactive	inactive	inactive	inactive	inactive					
